An excerpt weighted towards active compounds, which were near 11% of everything screened.
NS1 inh = qHTS Assay for Inhibitors of Influenza NS1 Protein Function. AID 2326, 2010. Potency, µM (series often up to 46.1 µM). 270,000 compounds, 0.4% hits; calls by dose curve; also: actives are rising curves; nearly all actives have a fitted effect of over 50% in size
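In this qHTS, NS1 from influenza A is expressed in budding yeast, where it slows growth. Cells are switched from glucose to 2% galactose medium (pH 6.0, -URA), treated with compound, and growth recovery is read at OD600.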
Sm TGR block = qHTS Assay for the Inhibitors of Schistosoma Mansoni Peroxiredoxins. 360,000 compounds, 3% hits. Schistosoma mansoni thioredoxin glutathione reductase (TGR), Q962Y6. purified TGR, DTNB reduction, TNB absorbance 405 nm. AID 485364, 2010. Potency, µM (highest dose often 114 µM), hits mostly inhibitors; also: nearly all actives have a fitted effect of over 60% in size
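Kinetic colorimetric format: TGR-catalysed, NADPH-driven DTNB reduction monitored via TNB absorbance. Enzyme dispensed at 20 nM; compound exposure 15 min at room temperature before reaction start.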
Pf growth 48h = Primary qHTS for delayed death inhibitors of the malarial parasite plastid, 48 hour incubation | P. falciparum luciferase growth in erythrocytes, 48 h | Potency, µM (titrated, usually from 28.7 µM), usual class: inhibitors | 310,000 compounds, 5.9% hits | AID 504832, 2011
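Compounds are pin-transferred into medium, infected erythrocytes (2% hematocrit, 0.1% parasitemia final) are added, and plates sit one parasite generation at 37 C in 5% CO2. Detection reagent is then added and luminescence measured.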
Pf growth 96h = Primary qHTS for delayed death inhibitors of the malarial parasite plastid, 96 hour incubation. P. falciparum luciferase reporter growth, 96 h. Potency, µM (titrated, usually from 28.7 µM), usual class: inhibitors. 320,000 compounds, 6.9% hits
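Two parasite generations (96 h, 37 C, 5% CO2) of compound exposure in infected erythrocytes (0.05% parasitemia, 2% hematocrit). Luciferase-reporter P. falciparum; decreased luminescence indicates inhibited growth, aimed at apicoplast-acting delayed death.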
AMA1 RON2 block = qHTS for Inhibitors of AMA1-RON; Towards Development of Antimalarial Drug Lead: Primary Screen | AlphaScreen AMA1-biotinylated RON2 peptide binding | AID 720542, 2013 | 360,000 compounds, 0.2% hits | Potency, µM (doses to about 58.2 µM), most hits filed as inhibitors; also: nearly all actives have a fitted effect of over 45% in size
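AMA1 (3D7) with his tag at 25 nM final met compounds first, then biotinylated RON2 peptide at 25 nM; detection used donor plus acceptor beads, 10 µg/mL apiece, read by AlphaScreen after 30 min at room temperature.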
Of the large screens only hits and unclear results are named; the others gave an inactive call. Unless noted, calls follow the shape of the dose curve; as a rule, active = well fitted curve in the direction sought with a large enough effect; inconclusive = small, poorly fitted or top-dose-only effect, or another doubt; inactive = no such curve, though single readings can be large; an effect the other way counts as inactive or inconclusive.

O=S(=O)(c1ccc(Oc2ccc(Cl)cc2)nc1)N1CCOCC1	none (no result: NS1 inh)
COc1ccc(N(CC(=O)NC2CCCC2)C(=O)Cn2nnc(-c3ccc(F)cc3)n2)cc1OC	Pf growth 48h inconclusive
CC1=C(C(=O)OCc2ccccc2)C(c2ccccc2)NC(=O)N1CCCC(=O)O (centres undefined)	Pf growth 48h inconclusive, Pf growth 96h inconclusive
O=C(O)CSC1CC(=O)N(c2cccc(Cl)c2)C1=O (centres undefined)	Sm TGR block inconclusive (no result: Pf growth 48h)
C[C@H]1CN([C@@H](C)CO)C(=O)CCCn2nncc2CO[C@H]1CN(C)C(=O)c1ccc(N2CCN(C)CC2)cc1	none (no result: NS1 inh, Sm TGR block, Pf growth 48h, Pf growth 96h)
Cc1cccc(C)c1N1C(=O)c2ccccc2NC(=O)C1C(=O)NCCc1ccccc1 (centres undefined)	none (no result: NS1 inh, Sm TGR block, Pf growth 48h, Pf growth 96h)
COc1ccc(-c2c(C)oc3c(CN4CCCCC4C)c(O)ccc3c2=O)cc1OC (centres undefined)	Pf growth 48h inconclusive, Pf growth 96h 11.7µM
Cc1cc(=O)[nH]c(SCC(=O)c2ccc(F)c(C)c2)n1	Pf growth 48h inconclusive, Pf growth 96h 0.26µM
CS(=O)(=O)c1nc(-c2cccs2)cc(C(F)(F)F)n1	Sm TGR block 7.94µM, Pf growth 96h 13.1µM (no result: AMA1 RON2 block)
CN1C(=S)N(c2ccccc2)C(=O)/C1=C/c1ccco1	Sm TGR block inconclusive
CC1(c2ccccc2)CC(C)(C)N2C(=O)C3(C(C#N)=C(N)Oc4cc(O)ccc43)c3cccc1c32 (centres undefined)	Pf growth 96h inconclusive (no result: Pf growth 48h)
CCCCCn1c(=N)n(CC(O)COc2cccc(C)c2)c2ccccc21 (centres undefined)	none (no result: NS1 inh, Pf growth 48h, Pf growth 96h, AMA1 RON2 block)
CCCCNC(=O)C(c1ccc(OCC(=O)OC)c(C(=O)OC)c1)N(CCOC)C(=O)CCCCCN1C(=O)NC(c2ccc(-c3ccccc3)cc2)C(C(=O)OCc2ccccc2)=C1C (centres undefined)	Pf growth 48h 1.2µM, Pf growth 96h 1.7µM (no result: AMA1 RON2 block)
Cc1cc(C)c2c(CC(=O)NCc3ccco3)coc2c1	Pf growth 96h 1µM
Cc1cc(F)ccc1NCC(=O)Nc1ccc(Br)cc1C	none
CC[C@H](C)Cc1cn([C@@H](CCCN=C(NC(=O)OC(C)(C)C)NC(=O)OC(C)(C)C)C(=O)NCCCCCCCCCCC(=O)N2CCN(C(=O)OC(C)(C)C)CC2)nn1	Pf growth 48h 1.04µM, Pf growth 96h 1.47µM (no result: NS1 inh)
Cc1sc2ncnc(N3CCC(C(=O)Nc4ccc(C#N)c(Cl)c4)CC3)c2c1C	Pf growth 48h inconclusive, Pf growth 96h 11.7µM (no result: NS1 inh)
COc1cc(C(=O)NCc2cccs2)ccc1OCc1c(C)noc1C	none (no result: NS1 inh, Sm TGR block, Pf growth 48h, Pf growth 96h)
COC(=O)C1C(c2ccc(OC)cc2)Nc2nnc(C(F)(F)F)n2C1(C)O (centres undefined)	none
CCN(CC)Cc1cc(Nc2ccnc3cc(Cl)ccc23)ccc1O	Pf growth 48h 0.0047µM, Pf growth 96h 0.0033µM
CCOc1ccc(-n2c(=O)c3c4c(sc3n(CC(=O)NCc3ccco3)c2=O)CCC4)cc1	none
COc1ccccc1OCC(=O)N1CCCC(Nc2cccc(F)c2)C1 (centres undefined)	Pf growth 96h inconclusive
CC(C)c1ccc2[nH]c(O)c(N=NC(=O)c3cccc(S(=O)(=O)N4CCCCC4)c3)c2c1	Pf growth 48h inconclusive, Pf growth 96h 9.28µM
COc1cc(OC)cc(C(=O)Nc2nc(-c3nnn(-c4ccc(F)c(Cl)c4)c3C)ns2)c1	none (no result: NS1 inh, Pf growth 48h, Pf growth 96h, AMA1 RON2 block)
O=c1[nH]c(C2CCN(S(=O)(=O)c3ccc(S(=O)(=O)NC4CC4)cc3)CC2)nc2c1nnn2Cc1cccc(F)c1	Pf growth 48h 9.3µM, Pf growth 96h inconclusive
O=C(CC1SC(=O)N(c2ccccc2)C1=O)Nc1cccc2ccccc12 (centres undefined)	Sm TGR block inconclusive
O=S(=O)(c1ccccc1)N1CCN(Cc2cc3c(cc2Br)OCCO3)CC1	Pf growth 48h inconclusive, Pf growth 96h inconclusive (no result: NS1 inh)
COc1cccc(-c2nc(CS(=O)(=O)CC(=O)Nc3cc(OC)ccc3OC)c(C)o2)c1	Sm TGR block 50µM
COc1ccccc1C(CNC(=O)c1ccc(OCc2c(C)noc2C)cc1)N1CCCC1 (centres undefined)	Sm TGR block inconclusive, Pf growth 48h 10µM, Pf growth 96h 10µM (no result: NS1 inh)
CCOc1ccc(Cn2nnc(-c3ccc(S(C)(=O)=O)cc3)n2)cc1OCC	Pf growth 48h inconclusive, Pf growth 96h 0.928µM (no result: NS1 inh)
COc1cc(CNCCc2ccccc2F)ccc1OCC(=O)N1CCCCC1	Sm TGR block inconclusive, Pf growth 96h 13µM (no result: NS1 inh)
O=C(COC(=O)c1nc(Cl)ccc1Cl)NCc1cccs1	none (no result: NS1 inh)
CC(/C=C/c1ccco1)=N\NC(=O)c1cccc(Cl)c1	Pf growth 48h inconclusive, Pf growth 96h inconclusive
Cc1cccc(N2CCN(S(=O)(=O)c3ccc4c(c3)CC(=O)N4C)CC2)c1C	Pf growth 48h 9.28µM, Pf growth 96h inconclusive
O=C(N/N=C/c1ccoc1)c1ccc(Cl)cc1	Sm TGR block 45µM, Pf growth 48h 2.6µM, Pf growth 96h inconclusive
Cc1cc2c(c(=O)n1Cc1ccco1)C(c1cccnc1)C(C#N)=C(N)O2 (centres undefined)	NS1 inh inconclusive, Sm TGR block inconclusive, Pf growth 96h 9.3µM
Cc1ccc(S(=O)(=O)N2CCCCC2)cc1C(=O)OC(C)C(=O)NC1CCCCC1C (centres undefined)	Pf growth 48h inconclusive, Pf growth 96h 13.1µM (no result: NS1 inh)
Cc1ccn2c(NC(=O)c3cccs3)c(-c3ccccc3)nc2c1	Pf growth 96h inconclusive
